Results on eight compounds are retold here after PubChem BioAssay (NCATS).

Experiment [1] deals with Lysosomal acid glucosylceramidase (Homo sapiens) (UniProt P04062). In words: Glucocerebrosidase-p2 (AID 348; in the data active = potency below about 10 µM; note: potency is the fitted concentration of half-maximal effect). To be noted: purified GBA, blue fluorogenic substrate, 40 min. The method, boiled down: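 Normal human glucocerebrosidase (0.2 nM) with blue fluorogenic substrate (80 uM final) in citrate/phosphate pH 5.9 with 10mM sodium taurocholate, 0.01% tween-20; 40 min RT, NaOH/glycine stop; fluorescence Ex 365/Em 440; AC50 from a titration from 0.6 nM upwards.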
Chain of Lysosomal acid glucosylceramidase (Homo sapiens) (P04062 whole entry, looked up): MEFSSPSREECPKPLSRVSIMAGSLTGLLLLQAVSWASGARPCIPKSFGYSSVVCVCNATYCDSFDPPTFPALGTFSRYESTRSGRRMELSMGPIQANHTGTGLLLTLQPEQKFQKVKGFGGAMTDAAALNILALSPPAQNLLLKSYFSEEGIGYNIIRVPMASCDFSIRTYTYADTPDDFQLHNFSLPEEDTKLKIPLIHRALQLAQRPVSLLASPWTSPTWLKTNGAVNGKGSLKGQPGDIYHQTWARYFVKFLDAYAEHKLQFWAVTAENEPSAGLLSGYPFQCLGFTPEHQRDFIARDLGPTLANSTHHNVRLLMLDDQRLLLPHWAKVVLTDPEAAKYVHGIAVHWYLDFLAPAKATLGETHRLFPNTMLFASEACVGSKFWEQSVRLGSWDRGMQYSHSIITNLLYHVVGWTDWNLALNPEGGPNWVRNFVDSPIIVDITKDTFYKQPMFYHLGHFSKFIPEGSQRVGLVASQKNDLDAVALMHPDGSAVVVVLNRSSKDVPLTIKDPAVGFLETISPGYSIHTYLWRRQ

A short description of experiment [2]: AP1 Signaling Pathway (AID 357). Note: % is set by controls: 0 for no effect and ±100 for the full control effect. The note with it: ME-180 AP-1-bla reporter, EGF-induced, beta-lactamase ratio, 5 h; at 7.69 µM (top of the series) unless noted. The method, boiled down: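 ME-180 cells with beta-lactamase reporter under AP-1 response element, stimulated with EC50 EGF; compounds tested in titration series, 5 h at 37 °C. CCF4 substrate added 2.5 h at room temperature; 460/530 nm emission ratio gave %activity and AC50.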

The nature of experiment [3]: Stat Signaling Pathway (AID 446).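 Note: ME-180 cervical cancer cells given 40 pM IL-6 alongside compound; SIE-controlled beta-lactamase reporter measured as 460/530 nm FRET emission ratio; % is set by controls: 0 for no effect and ±100 for the full control effect.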 To be noted: ME-180 SIE beta-lactamase reporter, IL-6 stimulated, 5 h; at 7.69 µM (top of the series) unless noted. The method, boiled down:
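Compound effects on IL-6-induced STAT reporter activity were measured in ME-180 cells. After overnight culture, cells were co-treated with 40 pM IL-6 for 5 hrs before beta-lactamase substrate loading at room temperature.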

Experiment [4] addresses Glucocorticoid receptor (Homo sapiens) (UniProt P04150). In words: GR-EFC Redistribution (AID 451; calls by dose curve; note: potency is the fitted concentration of half-maximal effect). The note with it: CHO-K1 GR-EFC translocation, beta-gal luminescence, 2 h. The method, boiled down: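 Translocation of GR-ED fusion to nuclear EA restores b-gal, read by luminescence after 1 h room-temperature detection. Engineered CHO-K1 biosensor cells, 1,000/well, exposed 2 h at 37 C to titrations up to 46 uM final.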

Experiment [5] addresses Mitogen-activated protein kinase 10 (Mus musculus) (UniProt Q61831). The experiment is described as follows: JNK3 AlphaScreen Assay (AID 530).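 Note: kinase came from lysate of stimulated human HepG2 cells; signal reports phosphorylation of biotinylated GST-cJun 1-79 at Ser73 with 10 µM ATP; % is set by controls: 0 for no effect and ±100 for the full control effect.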 The note with it: JNK3 lysate, c-Jun phosphorylation; series mostly up to 57.1 µM. The method, boiled down: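 qHTS titrations with 15 min compound pre-incubation before adding ATP (10 uM final). Read-out: AlphaScreen of Ser73-phosphorylated biotin-GST-cJun using HepG2 lysate JNK3 activated by IL-1β and TNFα.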
On the technique in general: In Alpha technology, singlet oxygen from a donor bead excites a nearby acceptor bead.

The target of experiment [6] is 3',5'-cyclic-AMP phosphodiesterase 4B (Homo sapiens) (UniProt Q07343). In words: qHTS Assay for Inhibitors of PDE-IV (AID 607; active = well fitted activation curve with a large enough effect in the main read-out, with a control signal flat, not every such curve was filed as active; note: % of control where 0% means no effect). To be noted: HEK293 ACTOne CNG channel cells, membrane potential fluorescence; series mostly up to 22.9 µM. The method, boiled down:
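ACTOne HEK293 cells carry a modified cAMP-gated CNG channel and express endogenous PDE4; plated 1000 cells/well, compounds up to 22.9 uM final. Membrane-potential dye fluorescence (ex 535/em 590) was read; parental cells received 10 uM forskolin + 100 uM RO 20-1724.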
(In qHTS, concentration-response curves come from the screen itself.)

Experiment [7] can be described thus: qHTS Assay for Lipid Storage Modulators (AID 1519; calls by dose curve). The note with it: Drosophila S3 cells, BODIPY lipid droplet/cell ratio, laser cytometry, cells loaded with oleic acid; for activity change, negative = inhibition: at 57.5 µM (top of the series). The method, boiled down:
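Cells seeded at 5,000 per well were treated with compounds over a concentration series and loaded with oleic acid (400 uM, as added). Lipid droplet fluorescence (488 nm excitation, 500-530 nm channel) was read by laser-scanning cytometry and normalized to 20 uM Triacsin C.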

Experiment [8] can be described thus: Primary qHTS for small molecule stabilizers of the endoplasmic reticulum resident proteome: Secreted ER Calcium Modulated Protein (SERCaMP) assay (AID 1508630; active = well fitted curve in the direction sought with a large enough effect; an effect the other way counts as inactive or inconclusive; note: % is set by controls: 0 for no effect and ±100 for the full control effect). The note with it: SH-SY5Y GLuc-SERCaMP (Gaussia luciferase released on ER calcium loss) secretion, thapsigargin, luminescence; series mostly up to 38.4 µM. The method, boiled down:
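The SH-SY5Y reporter protocol was run at 3 concentrations up to 38.3 uM (primary) or 11 concentrations (follow-up): 16 h compound, 100 nM thapsigargin for 4 h, then extracellular luciferase luminescence.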

For experiment [9], the target named is Cytochrome P450 3A4 (Homo sapiens) (UniProt P08684). In words: qHTS Assay for Activators of Cytochrome P450 3A4 (AID 885; active = well fitted curve in the direction sought with a large enough effect; an effect the other way counts as inactive or inconclusive; note: nearly all actives have a fitted effect of over 65% in size). To be noted: recombinant CYP3A4, Luciferin-PPXE luminescence, 60 min; series mostly up to 57.1 µM. The method, boiled down:
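CYP3A4 activity: Luciferin-PPXE O-dealkylation, 25uM substrate, 200mM KPO4, RT throughout. Read-out is luciferase luminescence; higher values reflect activation.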

For experiment [10], the target named is Cytochrome P450 2C9 (Homo sapiens) (UniProt P11712). The experiment is described as follows: qHTS Assay for Inhibitors and Substrates of Cytochrome P450 2C9 (AID 883; active = well fitted curve in the direction sought with a large enough effect; an effect the other way counts as inactive or inconclusive; note: nearly all actives have a fitted effect of over 60% in size; note: potency is the fitted concentration of half-maximal effect). The note with it: recombinant CYP2C9, luciferin-H luminescence, 60 min; series mostly up to 57.1 µM. The method, boiled down:
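Inhibition of CYP2C9 is scored as loss of luminescence, with 57uM sulphaphenazole defining 100% inhibition. Substrate Luciferin-H is used at 100uM, equal to its KM; enzyme at 10nM in 25mM KPO4, 60 min at 37C with NADPH regeneration.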

Experiment [11] addresses Cytochrome P450 3A4 (Homo sapiens) (UniProt P08684). The experiment is described as follows: qHTS Assay for Inhibitors and Substrates of Cytochrome P450 3A4 (AID 884; active = well fitted curve in the direction sought with a large enough effect; an effect the other way counts as inactive or inconclusive; note: % is set by controls: 0 for no effect and ±100 for the full control effect; nearly all actives have a fitted effect of over 50% in size). To be noted: recombinant CYP3A4, Luciferin-PPXE luminescence; series mostly up to 57.1 µM. The method, boiled down: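 Luminescent readout of luciferin produced by CYP3A4 (20 nM) dealkylation of Luciferin-PPXE, 25 uM (its KM). NADPH-driven reaction ran 60 min at RT after 10 min compound preincubation; data scaled to 57 uM ketoconazole as 100% inhibition.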

Experiment [12] concerns the target Cytochrome P450 2D6 (Homo sapiens) (UniProt P10635). In words: qHTS Assay for Inhibitors and Substrates of Cytochrome P450 2D6 (AID 891; active = well fitted curve in the direction sought with a large enough effect; an effect the other way counts as inactive or inconclusive;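 note: luciferin methyl ether substrate demethylated by CYP2D6 with NADPH regeneration; % is set by controls: 0 for no effect and ±100 for the full control effect; nearly all actives have a fitted effect of over 60% in size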). The note with it: recombinant CYP2D6, luciferin-ME EGE luminescence; series mostly up to 57.1 µM. The method, boiled down:
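Luminescent read-out of luciferin formed by 5 nM human CYP2D6 demethylating 30 uM Luciferin-ME EGE (Km level) over 60 min at room temperature after NADPH regeneration addition. Data normalized to full inhibition by 1.43 uM quinidine.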

The nature of experiment [13]: qHTS Assay for Identification of Small Molecule Agonists for Hypoxia Response Element Signaling Pathway (AID 914; active = well fitted activation curve with a large enough effect in the signal ratio, with a control signal flat, not every such curve was filed as active; the % refers to the signal ratio; note: % of control where 0% means no effect). The note with it: ME-180 (cervical carcinoma) HRE-bla reporter, beta-lactamase ratio, CoCl2, 17 h; activation: stronger effect = higher value. The method, boiled down: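 HRE-bla ME-180 assay for agonist-like enhancement of an EC50 CoCl2 stimulus: 17 h at 37 degrees Celsius, CCF4 for 2.5 h, ratiometric 460/530 nm signal converted to %Activity and fitted to AC50.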

The mark [14] stands for this setting: measured here: cell count channel max response.
Setting [15] is: measured here: lipid channel max response.

Inconclusive results are not listed. Activity calls are given as the source filed them. Unless noted, calls come from the whole dose curve; as a rule, active = well fitted curve in either direction with a large enough effect (not every such curve was filed as active); inconclusive = small, poorly fitted or top-dose-only effect, or another doubt; inactive = flat fitted curve, though single readings scatter.

Chain of 3',5'-cyclic-AMP phosphodiesterase 4B (Homo sapiens) (Q07343 whole entry, looked up): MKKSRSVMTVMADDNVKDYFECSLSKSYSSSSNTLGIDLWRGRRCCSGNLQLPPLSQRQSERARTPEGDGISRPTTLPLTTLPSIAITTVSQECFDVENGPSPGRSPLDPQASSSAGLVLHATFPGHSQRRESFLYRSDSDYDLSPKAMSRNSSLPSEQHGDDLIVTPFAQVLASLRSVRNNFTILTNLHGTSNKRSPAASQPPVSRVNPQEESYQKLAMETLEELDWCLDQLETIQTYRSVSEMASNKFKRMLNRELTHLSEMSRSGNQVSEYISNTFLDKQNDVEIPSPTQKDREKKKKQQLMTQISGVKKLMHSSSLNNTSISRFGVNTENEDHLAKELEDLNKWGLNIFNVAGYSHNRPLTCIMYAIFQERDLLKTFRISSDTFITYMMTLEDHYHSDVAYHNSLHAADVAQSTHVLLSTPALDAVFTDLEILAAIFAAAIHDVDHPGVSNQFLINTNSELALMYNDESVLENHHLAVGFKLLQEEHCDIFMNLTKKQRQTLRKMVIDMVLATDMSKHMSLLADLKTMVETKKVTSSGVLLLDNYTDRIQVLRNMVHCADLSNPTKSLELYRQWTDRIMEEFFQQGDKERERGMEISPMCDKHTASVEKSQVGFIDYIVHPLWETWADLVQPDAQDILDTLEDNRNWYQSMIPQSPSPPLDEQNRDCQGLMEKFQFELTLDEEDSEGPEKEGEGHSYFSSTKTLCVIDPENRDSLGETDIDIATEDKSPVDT
Chain of Glucocorticoid receptor (Homo sapiens) (P04150 whole entry, looked up, the tested form may be a part): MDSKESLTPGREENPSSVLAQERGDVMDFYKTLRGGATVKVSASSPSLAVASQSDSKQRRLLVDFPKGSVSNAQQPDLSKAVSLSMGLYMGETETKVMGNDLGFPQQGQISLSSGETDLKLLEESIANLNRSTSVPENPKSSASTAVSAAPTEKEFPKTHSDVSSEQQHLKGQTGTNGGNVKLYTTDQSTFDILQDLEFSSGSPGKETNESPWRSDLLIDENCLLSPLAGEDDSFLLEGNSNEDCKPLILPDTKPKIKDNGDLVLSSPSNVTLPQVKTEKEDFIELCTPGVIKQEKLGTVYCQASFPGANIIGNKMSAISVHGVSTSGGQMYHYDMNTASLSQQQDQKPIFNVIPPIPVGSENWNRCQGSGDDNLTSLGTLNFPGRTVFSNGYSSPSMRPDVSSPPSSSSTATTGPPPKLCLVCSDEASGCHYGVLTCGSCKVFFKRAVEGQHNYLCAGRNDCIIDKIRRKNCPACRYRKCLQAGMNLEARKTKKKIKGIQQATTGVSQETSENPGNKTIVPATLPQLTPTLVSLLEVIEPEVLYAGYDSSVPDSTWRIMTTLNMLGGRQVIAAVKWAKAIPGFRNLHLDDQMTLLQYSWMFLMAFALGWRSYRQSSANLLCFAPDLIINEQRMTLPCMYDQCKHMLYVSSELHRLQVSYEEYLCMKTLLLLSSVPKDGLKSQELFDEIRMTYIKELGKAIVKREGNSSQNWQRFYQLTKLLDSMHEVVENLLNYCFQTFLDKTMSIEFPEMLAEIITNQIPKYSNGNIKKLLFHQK
Chain of Cytochrome P450 3A4 (Homo sapiens) (P08684 whole entry, looked up): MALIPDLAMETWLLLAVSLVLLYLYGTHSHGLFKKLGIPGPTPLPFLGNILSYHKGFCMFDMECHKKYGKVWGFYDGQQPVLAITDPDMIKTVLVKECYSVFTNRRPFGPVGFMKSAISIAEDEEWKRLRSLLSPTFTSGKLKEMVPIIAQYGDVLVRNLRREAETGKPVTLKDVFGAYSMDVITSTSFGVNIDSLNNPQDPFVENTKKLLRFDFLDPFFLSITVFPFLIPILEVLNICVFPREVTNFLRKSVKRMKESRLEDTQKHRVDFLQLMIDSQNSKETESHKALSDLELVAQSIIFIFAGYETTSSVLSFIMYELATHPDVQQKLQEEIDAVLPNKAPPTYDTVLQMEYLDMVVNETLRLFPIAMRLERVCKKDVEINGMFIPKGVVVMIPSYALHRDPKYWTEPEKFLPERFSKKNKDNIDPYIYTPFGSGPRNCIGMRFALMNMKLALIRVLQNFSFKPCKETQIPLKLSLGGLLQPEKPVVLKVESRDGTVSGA
Chain of Cytochrome P450 2C9 (Homo sapiens) (P11712 whole entry, looked up): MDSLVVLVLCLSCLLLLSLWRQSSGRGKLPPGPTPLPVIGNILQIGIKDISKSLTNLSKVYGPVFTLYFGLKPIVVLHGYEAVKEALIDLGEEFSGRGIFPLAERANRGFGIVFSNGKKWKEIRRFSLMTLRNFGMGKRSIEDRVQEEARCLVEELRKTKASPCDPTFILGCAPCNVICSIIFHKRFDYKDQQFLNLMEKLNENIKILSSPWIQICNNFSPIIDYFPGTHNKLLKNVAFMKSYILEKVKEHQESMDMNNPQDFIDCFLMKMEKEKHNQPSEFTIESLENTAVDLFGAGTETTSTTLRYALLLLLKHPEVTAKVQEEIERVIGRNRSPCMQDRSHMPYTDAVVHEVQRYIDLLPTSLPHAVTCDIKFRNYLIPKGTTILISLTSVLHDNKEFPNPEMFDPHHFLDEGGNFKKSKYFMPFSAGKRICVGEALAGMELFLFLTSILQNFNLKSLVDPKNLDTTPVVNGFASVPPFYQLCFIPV
Chain of Cytochrome P450 2D6 (Homo sapiens) (P10635 whole entry, looked up): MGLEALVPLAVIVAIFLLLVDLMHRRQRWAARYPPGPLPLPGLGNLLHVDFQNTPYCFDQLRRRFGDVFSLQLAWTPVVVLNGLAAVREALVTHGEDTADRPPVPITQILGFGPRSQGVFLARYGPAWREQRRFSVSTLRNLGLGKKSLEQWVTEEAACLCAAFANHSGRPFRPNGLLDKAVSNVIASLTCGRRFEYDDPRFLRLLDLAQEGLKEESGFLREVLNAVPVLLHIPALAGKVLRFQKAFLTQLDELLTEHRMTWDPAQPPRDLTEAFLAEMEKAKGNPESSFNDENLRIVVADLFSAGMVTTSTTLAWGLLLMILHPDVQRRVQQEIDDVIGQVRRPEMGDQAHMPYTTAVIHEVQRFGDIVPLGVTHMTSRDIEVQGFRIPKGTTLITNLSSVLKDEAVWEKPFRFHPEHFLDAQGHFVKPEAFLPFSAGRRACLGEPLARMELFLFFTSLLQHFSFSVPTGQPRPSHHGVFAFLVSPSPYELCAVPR

For `O=C(c1ccncc1)N1CCC2(CCCN(c3ccccn3)C2)CC1`, the Potency in experiment [1] is > 11.4 µM (inactive); in experiment [4], > 46 µM (inactive). In addition, the results for the activity change, negative = inhibition in experiment [2] and in experiment [7] were -11.7% (inactive) and 7.75% (inactive), respectively. For the same compound, in experiment [3], the activity, negative = inhibition was 4.12% (inactive). Further, the Potency entry in [5] and in experiment [6] was “inactive” throughout. The values for the max response in experiment [7] (setting [14]) and in [7] (setting [15]) were 10.2% and 19.9%, respectively. In [8], the result was inactive.

`COc1ccc(NC(=O)N2CC[C@@]3(CCCN(S(C)(=O)=O)C3)C2)cc1`: the Potency was > 11.4 µM (inactive) in [1] and > 46 µM (inactive) in experiment [4]. For the same compound, the activity change, negative = inhibition in experiment [2] is -12.7% (inactive); in experiment [7], 4.71% (inactive). Also, the activity, negative = inhibition in experiment [3] was -1.03% (inactive). The Potency entry in [5], in experiment [6] and in experiment [9] was “inactive” throughout. Further, the max response in [7] (setting [14]) was determined as 8.24%; in experiment [7] (setting [15]), 15.1%. For the same compound, the result in experiment [8] was inactive.

With `COc1ccc(C(=O)N2CCC3(CC2)CCN(c2ccncc2)CC3)cc1`, the Potency in [1] was > 11.4 µM (inactive); in [4] it was > 46 µM (inactive). Besides, the activity change, negative = inhibition in experiment [2] was 14.4% (inactive); in [7], -1.55% (inactive). Further, the activity, negative = inhibition in experiment [3] is 5.85% (inactive). Further, the Potency entry in [5], in experiment [6] and in [9] was “inactive” throughout. Moreover, the max response is 12.5% in experiment [7] (setting [14]) and 14% in [7] (setting [15]). The result in [8] was inactive.

Consider `CN1CC[C@@]2(CCCN(S(=O)(=O)c3ccccc3)C2)C1`, for which the values for the Potency in experiment [1] and in experiment [4] were > 11.4 µM (inactive) and > 46 µM (inactive), respectively. Besides, the figures for the activity change, negative = inhibition in experiment [2] and in experiment [7] were -25.8% (inactive) and 5.6% (inactive), respectively. Moreover, in [3], the activity, negative = inhibition is 3.36% (inactive). Also, the Potency result in experiment [5] and in experiment [6] was “inactive” each time. Moreover, the results for the max response in [7] (setting [14]) and in experiment [7] (setting [15]) were 6.91% and 16.3%, respectively. Further, in [8], the outcome was inactive.

For the compound `N#Cc1ccc(CN2CCC3(CC2)CCN(C(=O)c2ccco2)CC3)cc1`, the results for the Potency in experiment [1] and in experiment [4] were > 11.4 µM (inactive) and > 46 µM (inactive), respectively. Further, the activity change, negative = inhibition was -11.2% (inactive) in experiment [2] and 1.05% (inactive) in [7]. In experiment [3], the activity, negative = inhibition is -4.42% (inactive). Moreover, the Potency result in experiment [5] and in experiment [6] was “inactive” in each case. The max response turned out to be 20.4% in experiment [7] (setting [14]) and 24% in experiment [7] (setting [15]). Further, the outcome in experiment [8] was inactive.

`CN1CCCC2(CCN(C(=O)c3cccc(F)c3)CC2)C1`: the Potency in experiment [1] was > 11.4 µM (inactive); in [4] it was > 46 µM (inactive); in experiment [10] it was 20 µM (active). For the same compound, the results for the activity change, negative = inhibition in experiment [2] and in experiment [7] were -7.14% (inactive) and 0.413% (inactive), respectively. Moreover, the activity, negative = inhibition in experiment [3] was 6.64% (inactive). For the same compound, the Potency entry in [5], in experiment [6], in experiment [11] and in experiment [12] was “inactive” in each case. The figures for the max response in experiment [7] (setting [14]) and in experiment [7] (setting [15]) were 7.52% and 10.1%, respectively. For the same compound, in experiment [8], the outcome was inactive.

As to `COCC(=O)N1CCC2(CC1)CN(c1ccccc1)C2`, the Potency is > 11.4 µM (inactive) in experiment [1] and > 46 µM (inactive) in experiment [4]. Also, the activity change, negative = inhibition is -8.7% (inactive) in experiment [2] and 4.95% (inactive) in experiment [7]. The activity, negative = inhibition in experiment [3] is 10.6% (inactive). Besides, the Potency result in experiment [5] and in experiment [6] was “inactive” throughout. In addition, the max response in [7] (setting [14]) was 15%; in experiment [7] (setting [15]), 21.1%. The result in [8] was inactive.

As to `Cc1noc(C)c1C(=O)N1CCC2(CCN(Cc3ccccc3)CC2)CC1`, the Potency in experiment [1] is > 11.4 µM (inactive); in experiment [4] it was > 46 µM (inactive). The activity change, negative = inhibition in experiment [2] was 6.02% (inactive); in [7], 0.801% (inactive). Further, in experiment [3], the activity, negative = inhibition is 1% (inactive). The Potency entry in experiment [5], in experiment [6] and in [10] was “inactive” each time. Further, the activation in experiment [13] was -10.3% (inactive). The max response in [7] (setting [14]) was 19.5%; in experiment [7] (setting [15]), 22%. In addition, the result in [8] was inactive.
